Inconclusive results are not listed. Where a call stands in place of a potency, no number is given. The source made the active and inactive calls. Calls follow the shape of the dose curve; as a rule, active = well fitted curve in the direction sought with a large enough effect; inconclusive = small, poorly fitted or top-dose-only effect, or another doubt; inactive = no such curve, though single readings can be large; an effect the other way counts as inactive or inconclusive.
Legend:
[1] = molecular target: Aldehyde dehydrogenase, mitochondrial (Homo sapiens) (UniProt P05091); test: qHTS for Inhibitors of the Aldehyde Dehydrogenase Family (ALDH2) Primary screen (AID 2061308); also: nearly all actives have a fitted effect of over 55% in size
[2] = molecular target: Retinaldehyde dehydrogenase 3 (Homo sapiens) (UniProt P47895); test: qHTS for Inhibitors of the Aldehyde Dehydrogenase Family (ALDH1A3) Primary screen (AID 2061315)

SMILES | Potency [1] | Potency [2]
Cc1ccc(C)n1-c1cccc(-c2nn[nH]n2)c1 | inactive | inactive
O=S(=O)(NCCNS(=O)(=O)c1c(F)cccc1F)c1ccc2c(c1)OCCO2 | inactive | inactive
COc1cc(OC)c2c(c1)OC(=O)CC2c1ccc2c(c1)OCO2 (stereo not drawn) | inactive | inactive
C=C[C@H](/C=C\c1ccc(O)cc1)c1ccc(O)cc1 | inactive | inactive
Cc1cccc(CNc2ccnc(-c3cccc(C(F)(F)F)c3)n2)c1 | inactive | inactive
O=S(=O)(c1cccc(Br)c1)N1CCN(S(=O)(=O)c2ccc3c(c2)OCCO3)CC1 | inactive | inactive
c1cncc(CNc2ncnc3ccc(-c4ccco4)cc23)c1 | inactive | inactive
N#Cc1cccc(-c2noc(-c3ccccc3F)n2)c1 | inactive | inactive
CS(=O)(=O)c1ccc(C(=O)OCC#CCSc2nnc(-c3cccc4ccccc34)o2)cc1 | inactive | inactive
Cn1nnnc1Sc1ncnc2scc(-c3ccsc3)c12 | inactive | inactive
CCCn1c(C)nc2c(N(C)CCN(C)C)nc(C)nc21 | inactive | inactive
Cc1noc(C)c1-c1ccc2ncnc(NCc3ccc(C(F)(F)F)cc3)c2c1 | inactive | inactive
CC(C)(C)CNc1ncnc2ccc(-c3ccc(C(=O)O)o3)cc12 | inactive | inactive
CCCn1c(-c2ccc(F)cc2)nc2c(N3CCN(CCC(=O)OCC)CC3)nc(C)nc21 | inactive | inactive
Cc1nc(NCc2ccccc2)c2nc(-c3ccccc3)n(C3CCN(Cc4ccccc4)C3)c2n1 (stereo not drawn) | inactive | inactive
Cc1ccc(C)c(OCCn2c(CCNC(=O)C3CCCCC3)nc3ccccc32)c1 | inactive | inactive
Cc1cc(NS(=O)(=O)c2ccc(NC(=O)Cc3ccc(F)c(Cl)c3)cc2)no1 | inactive | inactive
O=C(Nc1ccc2ccccc2c1)Nc1nnc(-c2ccc(F)cc2)s1 | inactive | inactive
CC1(C)CC[C@]2(C(=O)OC3OC(CO)C(O)C(O)C3O)CC[C@]3(C)C(=CCC4[C@@]5(C)CC[C@H](OC6OC(C(=O)O)C(O)C(O)C6O)C(CO)(CO)C5CC[C@]43C)[C@@H]2C1 (stereo partly drawn) | inactive | inactive
COc1ccc(C2=Nn3c(nnc3-c3ccccc3C)SC2)cc1OC | inactive | inactive

SMILES | Potency [1] | Potency [2]
Cc1nc(N2CCOCC2)c2nc(-c3ccccc3)n(CCCN3CCOCC3)c2n1 | inactive | inactive
CNc1oc(-c2ccc(F)cc2)nc1C#N | inactive | inactive
Nc1ccc(C(=O)Nc2ccc(-c3nc4ccccc4[nH]3)cc2)cc1Cl | inactive | inactive
Cn1ccc2cc(-c3ccc4ncnc(NCc5cccs5)c4c3)ccc21 | inactive | inactive
O=C(OCC#CCSc1nnc(-c2cccc3ccccc23)o1)c1ccc(OC(F)F)cc1 | inactive | inactive
CCCCCn1ncc2c3sc(C)cc3n(C)c2c1=O | inactive | inactive
CCOC(=O)c1ccc(O)c2ncc(NCC3CCCN(CCc4ccccc4)C3)cc12 (stereo not drawn) | inactive | inactive
CNc1nnc(-c2cccc3ccccc23)s1 | inactive | inactive
O=C(Cc1nnc(-c2cc3ccccc3[nH]2)s1)Nc1cc(C(F)(F)F)ccc1Cl | inactive | inactive
CCC(O)(c1nnc(NCc2ccc3c(-c4ccc(F)cc4)cc(=O)oc3c2)o1)C(F)(F)F (stereo not drawn) | inactive | inactive
COc1ccc(Cn2ncc3c4sc(C)cc4n(C)c3c2=O)cc1F | inactive | inactive
COc1ccc2ncnc(NCC3CCCO3)c2c1-c1ccc2c(c1)OCO2 (stereo not drawn) | inactive | inactive
Cn1c2cc(Br)sc2c2cnn(Cc3ccc(F)cc3)c(=O)c21 | inactive | inactive
O=C1c2ccccc2NC(c2ccccc2O)N1Cc1ccccc1 (stereo not drawn) | inactive | inactive
Cc1ccc2oc(NC3=NC(c4[nH]ncc4Cl)C4=C(CCCC4=O)N3)nc2c1 (stereo not drawn) | inactive | inactive
COc1ccc(C(=O)Nc2nc(-c3ccccc3)cs2)c(NS(=O)(=O)c2ccc(C)cc2)c1 | inactive | inactive
CC(C)(C)OC(=O)NCc1nnc(-c2cc3ccccc3[nH]2)o1 | inactive | inactive
COc1ccc2nc(-c3ccc(N(C)C)cc3)sc2c1 | inactive | inactive
Cc1ccc(CNc2ncnc3ccc(-c4ccc5c(c4)OCO5)cc23)o1 | inactive | inactive

Reference: PubChem BioAssay (NCATS)
